The values below come from PubChem BioAssay (NCATS).

The target of experiment [1] is Glucocorticoid receptor (Homo sapiens) (UniProt P04150). Nature of the experiment: GR-GFP Redistribution (AID 450;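 active means compounds whose dose series gives a full or clear partial fitted curve of increased nuclear translocation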; further: potency means the concentration at half of the fitted maximal effect). Conditions: U2OS GR-GFP nuclear translocation, laser cytometry, 2 h.
A short description of experiment [2]: Cell Viability - BJ (AID 421; calls by dose curve;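 further: potency means the concentration at half of the fitted maximal effect; cells exposed to compound for 40 hours at 37 °C before readout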). Conditions: BJ fibroblast viability, qHTS. The procedure, abridged: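 Cytotoxicity in human BJ foreskin fibroblasts is scored as loss of cellular ATP after a 40-hour exposure, measured by luciferase luminescence. Controls are DMSO and 100 uM tamoxifen.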
The nature of experiment [3]: Cell Viability - MRC5 (AID 434; calls by dose curve;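 further: potency means the concentration at half of the fitted maximal effect; potency reflects cytotoxicity seen as loss of intracellular ATP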). Conditions: MRC5 lung fibroblast viability, qHTS. In short, it runs like this: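 MRC5 normal human lung fibroblasts, 1500 cells/well, exposed to compound for 40 hr at 37 C. Cellular ATP was read by CellTiter-Glo luminescence; data normalized to DMSO and 100 uM tamoxifen, with AC50 from Hill fits.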
The target in experiment [4] is Mitogen-activated protein kinase 10 (Mus musculus) (UniProt Q61831). Nature of the experiment: JNK3 AlphaScreen Assay (AID 530; active means well fitted curve in either direction with a large enough effect, not every such curve was filed as active;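 further: kinase came from lysate of stimulated human HepG2 cells; signal reports phosphorylation of biotinylated GST-cJun 1-79 at Ser73 with 10 µM ATP; on the % scale 0 is the no-effect control and ±100 the full control effect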). Conditions: JNK3 lysate, c-Jun phosphorylation; series mostly up to 57.1 µM. In short, it runs like this:
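Pre-activated (IL-1β/TNFα) JNK3 in HepG2 lysates phosphorylates biotin-GST-cJun(1-79), 10 uM ATP; anti-phospho-cJun(Ser73) AlphaScreen read at room temperature, pH 7.6 Tris buffer. Compounds pre-incubated 15 min as titrations.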

Experiment [5] in a line: Cell Viability - N2a (AID 540).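 Further: plate controls were DMSO alone for no effect and tamoxifen control for full effect; nearly all actives have a fitted effect of over 45% in size.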 Conditions: N2a mouse neuroblastoma cell viability; activity change, negative = cytotoxicity: at 92.2 µM (top of the series). In short, it runs like this:
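Luminescent ATP signal (CellTiter-Glo, 20 min at room temperature) served as the viability read-out after N2a cells were treated with compounds for 40 hours at 37 °C. Concentration-response data were fitted to the Hill equation for AC50.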

Experiment [6] is described as follows: Cell Viability - NIH 3T3 (AID 541). Further: nearly all actives have a fitted effect of over 25% in size. Further: potency means the concentration at half of the fitted maximal effect.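 On activity change, negative = cytotoxicity: plate controls were DMSO alone for no effect and tamoxifen positive control for full effect.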 The conditions noted are these: NIH 3T3 cell viability, qHTS; activity change, negative = cytotoxicity: at 92.2 µM (top of the series). In short, it runs like this: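 Luminescent ATP signal (CellTiter-Glo) served as the viability read-out after NIH 3T3 cells were exposed to compounds over a concentration range for 40 hr at 37 °C. Hill-equation modelling of concentration-response data gave AC50.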

The nature of experiment [7]: Cell Viability - Renal Proximal Tubule (AID 545). Further: nearly all actives have a fitted effect of over 40% in size. Further: potency means the concentration at half of the fitted maximal effect. Conditions: renal proximal tubule cells viability; activity change, negative = cytotoxicity: at 91.7 µM (top of the series) unless noted. In short, it runs like this:
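In this qHTS format, normal rat kidney-derived proximal tubule cells in complete culture medium receive compound titrations, then sit 40 hours at 37 °C before luciferase-based ATP quantitation; potency is reported as AC50 from concentration-response curves.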

Experiment [8] is described as follows: Cellular Toxicity (caspase-3) HepG2 (AID 654).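 Further: cells exposed to compound for 16 hours before reading.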 The conditions noted are these: HepG2 caspase-3 activation, luminescence, 0% = DMSO only, 100% = tamoxifen; series mostly up to 92.2 µM. In short, it runs like this: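 Cells plated 5 hr at 37 °C, compound added, incubated 16 hr at 37 °C. Caspase-Glo 3/7 reagent followed, 20 min at room temperature, then luminescence read. Activation scored as signal increase; AC50 from Hill fit.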

Experiment [9] in a line: Cellular Toxicity (caspase-3) HUV-EC-C (AID 656). Conditions: HUV-EC-C cells, caspase-3 activation (apoptosis), vehicle = 0, 100 µM tamoxifen = 100%; series mostly up to 92.2 µM. The procedure, abridged: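 Concentration-dependent caspase 3/7 induction was assessed in HUV-EC-C cells exposed for 16 hours. Data scaled between DMSO and tamoxifen (100 uM) controls.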
Experiment [10] is described as follows: Cellular Toxicity (caspase-3) MRC-5 (AID 659). The conditions noted are these: MRC-5 cells, luminescence, normalized: DMSO 0%, 10 µM staurosporine 100%; series mostly up to 91.7 µM. The procedure, abridged:
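MRC-5 human normal lung fibroblasts, 1500 cells/well, treated 16 h at 37 °C in complete medium. Caspase 3/7 measured by Caspase-Glo luminescence after 1 h at room temperature. Normalized to DMSO and 10 uM staurosporine; AC50 from Hill fit.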

A short description of experiment [11]: Cellular Toxicity (caspase-3) N2a (AID 665).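 Further: compound exposure lasted 16 h at 37 °C before readout.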 The conditions noted are these: N2a cells, luminescence, normalized: DMSO 0%, 10 µM staurosporine 100%; series mostly up to 92.2 µM. In short, it runs like this: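 N2a cells, 1500/well, 5 h settle at 37 °C; cpd 16 h, 37 °C; Caspase-Glo 3/7, 1 h RT; luminescence. Norm: DMSO = 0, 10 uM staurosporine = 100%. AC50, Hill fit.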

A short description of experiment [12]: Cellular Toxicity (caspase-3) Renal Proximal Tubule (AID 667).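 Further: cells exposed to compound for 16 hours at 37 °C before detection.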 The conditions noted are these: renal proximal tubule cells; at 91.7 µM (top of the series) unless noted. The procedure, abridged:
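Caspase-Glo 3/7 read-out, rat primary kidney proximal tubule cells. Compound exposure 16 h, 37 °C; detection after 1 h at RT. Activity scaled to DMSO and 10 uM staurosporine.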

The nature of experiment [13]: MultiTox-Fluor Cytotoxicity Assay - LYMP1-003 - Live Cells (AID 962).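 Further: cells exposed to compound for 16 hours at 37 °C; 0% = DMSO only and full loss = 92 µM tetraoctylammonium bromide; cytotoxic hits lower the live-cell protease signal.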 Conditions: LYMP1-003 lymphoblastoid cells, MultiTox-Fluor live-cell protease fluorescence; series mostly up to 92.2 µM. In short, it runs like this:
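qHTS, 1536-well; 2500 cells/well LYMP1-003; 5 hr 37 C settle; cpd 16 hr 37 C; MultiTox-Fluor reagent 60 min RT; live-cell protease fluor. 405/510; Hill-fit AC50; tetraoctylammonium bromide pos. ctrl.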

Experiment [14] is described as follows: Cell Viability - LYMP2-008 (AID 980). Further: nearly all actives have a fitted effect of over 60% in size. Further: potency means the concentration at half of the fitted maximal effect.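 On activity change, negative = cytotoxicity: cells exposed to compound for 24 h at 37 °C; on the % scale 0 is the no-effect control and ±100 the full control effect.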 The conditions noted are these: LYMP2-008 lymphoblastoid cell viability, qHTS; series mostly up to 92.2 µM. The procedure, abridged:
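qHTS, human lymphoblastoid line, 2500 cells/well; 5 hr preincubation, 24 hr compound, 37 C. CellTiter-Glo ATP luminescence. AC50 via Hill equation. Tetraoctylammonium bromide positive control.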

In experiment [15] the target is Tumor necrosis factor (Homo sapiens) (UniProt P01375). Nature of the experiment: qHTS assay to identify small molecules that stimulate Tumor Necrosis Factor-alpha (TNF-alpha) secretion (AID 651757; active means well fitted curve in the direction sought with a large enough effect in the signal ratio; the % refers to the signal ratio; further: 0% is about no effect). Conditions: Human cells, HTRF 665/615 ratio; series mostly up to 92.2 µM. The procedure, abridged: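 Read-out is HTRF, a TR-FRET sandwich of cryptate- and XL665-labeled anti-TNF-alpha antibodies detecting cytokine secreted by THP-1 cells. Cells had been incubated with test compounds at 37 C for 17 hrs beforehand.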

The nature of experiment [16]: qHTS assay for environmental chemicals that activate the Aryl hydrocarbon Receptor (AhR) signaling pathway (AID 651777). Further: % of control where 0% means no effect; nearly all actives have a fitted effect of over 15% in size. Conditions: 1A2-DRE human hepatoma cells, luciferase, 24 h; activation: active compounds read high. In short, it runs like this:
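Reporter gene assay: hepatoma cells with DRE/CYP1A2-luciferase, 24 hr compound incubation at 37 C, 5% CO2, luminescence after One-Glo (30 min, RT).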

For experiment [17], the target named is Alpha-galactosidase (Coffea arabica) (UniProt Q42656). Nature of the experiment: Counterscreen for Glucocerebrosidase Inhibitors: qHTS Assay for Coffee Bean alpha-Galactosidase at pH 4.5 (AID 957).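 Further: plate controls were enzyme alone for no effect and no enzyme for full effect.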 The conditions noted are these: purified coffee bean alpha-galactosidase, fluorogenic substrate; series mostly up to 76.9 µM. The procedure, abridged: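 Coffee bean alpha-galactosidase 2 nM, substrate 4-MU-alpha-Gal 80 uM, pH 4.5 citrate/Tween-20, 20 min RT. Cpd titration 0.7 nM–77 uM. Stop pH 10, fluorescence 365/440 nm; Hill-equation AC50.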

Experiment [18] has the same target. Nature of the experiment: Counterscreen for Glucocerebrosidase Inhibitors: qHTS Assay for Coffee Bean alpha-Galactosidase at pH 5.9 (AID 998).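 Further: plate controls were uninhibited enzyme for no effect and no-enzyme basal signal for full effect.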 Conditions: coffee bean alpha-galactosidase enzyme assay; series mostly up to 76.9 µM. In short, it runs like this:
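Green coffee bean enzyme (2 nM) with 4-methylumbelliferyl alpha-D-galactopyranoside (80 uM) in 50 mM citric acid, 0.005% Tween-20, pH 5.9, 20 min at room temperature; compounds 0.7 nM–77 uM. Stopped at pH 10, fluorescence Ex365/Em440; Hill-fit AC50.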

The nature of experiment [19]: Cell Viability - Mesenchymal (AID 546).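 Further: cells exposed to compound for 40 hours before reading.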 Conditions: mesenchymal cells viability, qHTS; activity change, negative = cytotoxicity: at 91.7 µM (top of the series). In short, it runs like this: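 Human kidney mesenchymal cells from normal renal glomeruli, 1000 cells/well, rested 5 hr at 37 °C, then treated 40 hr at 37 °C in complete medium. Cellular ATP read by CellTiter-Glo luminescence; AC50 from Hill-equation fits.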

Each structure is given as a SMILES string. Values without a mark were called inactive. Records with an inconclusive call do not appear. Calls of active or inactive are those of the source. Unless noted, the call rests on the fitted dose curve; in most records, active means well fitted curve in the direction sought with a large enough effect; inconclusive means small, poorly fitted or top-dose-only effect, or another doubt; inactive means no such curve, though single readings can be large; an effect the other way counts as inactive or inconclusive.

Sequence of Tumor necrosis factor (Homo sapiens) (P01375 whole entry, looked up): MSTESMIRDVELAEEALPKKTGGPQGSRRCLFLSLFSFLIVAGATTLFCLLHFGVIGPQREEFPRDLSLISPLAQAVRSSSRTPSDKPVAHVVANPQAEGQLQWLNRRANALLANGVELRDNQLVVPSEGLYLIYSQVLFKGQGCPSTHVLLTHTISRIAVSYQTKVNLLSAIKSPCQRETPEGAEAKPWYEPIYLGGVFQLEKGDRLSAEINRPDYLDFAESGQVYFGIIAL
Sequence of Glucocorticoid receptor (Homo sapiens) (P04150 whole entry, looked up): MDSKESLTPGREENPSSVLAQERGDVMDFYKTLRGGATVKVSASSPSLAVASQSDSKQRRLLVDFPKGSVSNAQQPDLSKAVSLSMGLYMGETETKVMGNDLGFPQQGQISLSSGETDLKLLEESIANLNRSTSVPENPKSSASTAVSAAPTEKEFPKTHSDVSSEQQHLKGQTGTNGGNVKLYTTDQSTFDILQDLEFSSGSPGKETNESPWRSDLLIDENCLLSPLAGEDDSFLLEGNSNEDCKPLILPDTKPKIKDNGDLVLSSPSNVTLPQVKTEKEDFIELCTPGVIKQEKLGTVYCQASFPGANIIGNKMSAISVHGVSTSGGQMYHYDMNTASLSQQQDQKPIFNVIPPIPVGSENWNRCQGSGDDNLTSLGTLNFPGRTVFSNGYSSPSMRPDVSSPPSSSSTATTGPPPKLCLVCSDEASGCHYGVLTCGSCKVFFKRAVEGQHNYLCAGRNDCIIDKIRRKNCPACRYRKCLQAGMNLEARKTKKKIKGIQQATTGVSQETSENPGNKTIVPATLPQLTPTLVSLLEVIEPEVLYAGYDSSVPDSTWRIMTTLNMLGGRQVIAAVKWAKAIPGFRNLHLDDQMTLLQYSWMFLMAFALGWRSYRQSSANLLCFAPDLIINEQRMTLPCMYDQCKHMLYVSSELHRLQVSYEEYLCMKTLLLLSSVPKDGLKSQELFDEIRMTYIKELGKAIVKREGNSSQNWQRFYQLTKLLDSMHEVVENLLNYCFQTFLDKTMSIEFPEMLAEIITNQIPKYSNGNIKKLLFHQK
Sequence of Alpha-galactosidase (Coffea arabica) (Q42656 whole entry, looked up): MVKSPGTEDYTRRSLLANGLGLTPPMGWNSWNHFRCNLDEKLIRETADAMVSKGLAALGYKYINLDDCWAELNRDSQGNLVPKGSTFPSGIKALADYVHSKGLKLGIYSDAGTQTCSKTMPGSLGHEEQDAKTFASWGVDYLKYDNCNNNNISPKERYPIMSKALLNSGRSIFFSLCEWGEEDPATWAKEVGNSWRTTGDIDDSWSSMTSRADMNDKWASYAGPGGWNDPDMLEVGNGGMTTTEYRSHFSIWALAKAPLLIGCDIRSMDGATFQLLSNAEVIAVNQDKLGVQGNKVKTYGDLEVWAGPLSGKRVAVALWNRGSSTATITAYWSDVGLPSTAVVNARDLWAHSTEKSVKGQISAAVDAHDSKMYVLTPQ

Take `CCOc1ccc(-n2c(O)c(C=Nc3ccc(N(CC)CC)cc3)c(=O)[nH]c2=O)cc1`: in experiment [1], the Potency was above 20.6 µM.

In the case of `CCN(CC)CCN=C(C)c1c(O)n(-c2ccccc2OC)c(=O)[nH]c1=O`, the Potency in experiment [1] was above 20.6 µM.

`CC(=O)[O-].CC(=O)[O-].O.O.[Cd+2]`: the Potency in experiment [2] is above 92 µM; in [3] it was above 92 µM; in experiment [7], 25.1 µM [primary cells of rat origin] (active); in [14] it was 50.1 µM (active). In addition, the call in [4], in [8], in [9], in [10] and in experiment [11] was inactive. Further, the activity change, negative = cytotoxicity was -111% (active) in experiment [5] and -127% (active) in experiment [6]. Besides, the caspase-3 activation in [12] is -14.3% [at 91.7 µM, primary cells freshly taken from rat, solvent-only wells 0%, staurosporine 100%]. The Potency entry in experiment [13] and in [15] was “inactive” throughout. Moreover, the activation in experiment [16] is 1.94%.

Turning to `O=[N+]([O-])C(Br)Br`, the activity change, negative = cytotoxicity in [5] was -119% (active). For the same compound, the Potency is 31.6 µM (active) in experiment [6] and 12.6 µM (active) in experiment [14]. Further, the Potency result in experiment [7], in experiment [13] and in experiment [15] was “inactive” throughout. Further, the compound was classed as inactive in [8], in [9], in experiment [10] and in experiment [11]. The caspase-3 activation in [12] is 2.88%. Further, the activation in [16] is 1.61%.

Consider `Oc1cc2c(cc1O)[C@H]1c3ccccc3CN[C@@H]1CC2`, for which, in experiment [1], the Potency was above 46 µM. Besides, the compound was called inactive in experiment [4], in experiment [17] and in experiment [18].

As for `O=C(O)C1C(C(=O)O)C2(Cl)C(Cl)=C(Cl)C1(Cl)C2(Cl)Cl` (centres undefined), the Potency in experiment [2] and in experiment [3] was above 92 µM in each case. For the same compound, the compound was called inactive in experiment [4], in experiment [8], in experiment [9], in experiment [10] and in [11]. Further, in experiment [5], the activity change, negative = cytotoxicity is 14.3%. The Potency result in experiment [6], in [7], in experiment [19], in experiment [13], in experiment [14] and in experiment [15] was “inactive” in each case. Further, the caspase-3 activation in [12] was -21% [at 91.7 µM, primary cells freshly taken from rat, solvent-only wells 0%, staurosporine 100%]. In addition, the activation in [16] is 0.623%.
